Many of the other results were omitted from the sample, so hits are more common in it than they were.
NOMO-1 viab: STK33 inhibitor candidate reducing NOMO-1 cell viability | AID 2330 | 7.5% of 37,000 active | NOMO-1 AML viability, CellTiter-Glo luminescence, 72 h | inhibition, % (no concentration beside the values); in the data active = inhibition above about 80%; inconclusive = no clear call, values can overlap the other calls
STK33 inh: human STK33 kinase inhibition; 0.44% of 27,000 active; AID 2322; ADP-Glo luminescence, MBP substrate; inhibition, % at 12.5 µM; Q9BYT3; in the data active = inhibition above about 20%; inconclusive = no clear call, values can overlap the other calls
Target sequence (Q9BYT3 whole entry, looked up): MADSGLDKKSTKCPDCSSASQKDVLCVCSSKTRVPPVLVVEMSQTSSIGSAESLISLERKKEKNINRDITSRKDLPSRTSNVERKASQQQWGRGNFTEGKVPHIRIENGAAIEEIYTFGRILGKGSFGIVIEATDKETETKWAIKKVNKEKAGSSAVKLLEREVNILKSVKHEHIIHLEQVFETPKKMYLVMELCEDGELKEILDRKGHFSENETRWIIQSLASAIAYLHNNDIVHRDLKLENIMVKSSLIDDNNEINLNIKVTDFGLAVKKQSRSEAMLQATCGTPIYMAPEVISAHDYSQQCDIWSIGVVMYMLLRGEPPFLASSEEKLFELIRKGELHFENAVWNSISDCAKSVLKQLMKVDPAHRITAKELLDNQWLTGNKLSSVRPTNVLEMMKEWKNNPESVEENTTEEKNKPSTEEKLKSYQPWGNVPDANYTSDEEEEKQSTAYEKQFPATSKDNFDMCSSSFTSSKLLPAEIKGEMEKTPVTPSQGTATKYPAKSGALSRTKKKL
PD-1 reverse act: activators reversing PD-1 mediated T-cell inhibition; primary human CD4 T cells, PD-L1 beads, CellTiter-Glo 96 h; activation, % (test concentration not listed); 29,000 tested, under 10 active; AID 2316; call rule not given here;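 also: 0% = median vehicle wells and 100% = positive control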
Active calls of the source: *; ? = inconclusive; / = no result given.

SMILES | NOMO-1 viab | STK33 inh | PD-1 reverse act
C[C@@H]1CN([C@H](C)CO)C(=O)c2cccc(NC(=O)Nc3ccccc3)c2O[C@H]1CN(C)Cc1ccc(Cl)c(Cl)c1 | 106* | / | -5
COc1ccc(NC(=O)Nc2ccc3c(c2)CC(=O)N([C@H](C)CO)C[C@@H](C)[C@@H](CN(C)Cc2ccc(C(=O)Nc4ccccc4N)cc2)O3)cc1 | 90* | / | -1
Cn1c(SCC(=O)Nc2cc(Cl)c(Cl)cc2Cl)nnc1-c1ccccc1 | 5 | 2 | 0
COc1cc(/C=C/CO)ccc1OC/C=C(\C)CCC=C(C)C | 71 | -7 | -1
COc1ccc(NS(=O)(=O)c2ccccc2)cc1CN1C(=O)c2ccccc2C1=O | / | -1 | /
C[C@@H]1CN([C@H](C)CO)C(=O)Cc2cc(NC(=O)Nc3ccc(F)cc3)ccc2O[C@H]1CN(C)Cc1ccc(C(F)(F)F)cc1 | 116* | 2 | /
Brc1cccc(Nc2ncnc3cc4nc[nH]c4cc23)c1 | 27 | 6 | 4
CCn1c(SCC(=O)Nc2ccc(Cl)cc2C)nnc1-c1ccc(Cl)cc1 | 14 | 1 | 1
O=C(Nc1ccc(F)cc1F)c1cccnc1Sc1cccs1 | 13 | / | -2
Cc1ccc(S(=O)(=O)NCCC(=O)Oc2ccc3c(=O)c(-c4ccc(F)cc4)coc3c2)cc1 | 20 | 1 | 2
C[C@@H]1CN([C@H](C)CO)C(=O)c2cc(NS(=O)(=O)c3ccc(F)cc3)ccc2O[C@@H]1CN(C)Cc1ccc(-c2ccccc2)cc1 | 118* | / | 0
CSc1nnc(-c2ccccc2NC(=O)c2ccccc2)c(=O)[nH]1 | 12 | 1 | 3
C[C@H]1CN([C@@H](C)CO)C(=O)c2cccc(NC(=O)Nc3ccc(F)cc3)c2O[C@@H]1CN(C)Cc1ccc(C(=O)Nc2ccccc2N)cc1 | 140* | / | -1
CC(C)NC(=O)Nc1ccc2c(c1)CC(=O)N([C@@H](C)CO)C[C@H](C)[C@H](CN(C)CC1CCCCC1)O2 | 9 | -5 | 1
Cc1cc(NC(=O)CN(c2c(C)cccc2C)S(C)(=O)=O)ccc1Br | -5 | 1 | /
Cc1ccc(-c2nnc(SCC(=O)Nc3ccccc3C(C)(C)C)n2C)cc1 | -5 | -2 | 1
O=C(O)CCCC(=O)Nc1ccc(O)cc1 | 31 | 0 | 1
C[C@H]1CN([C@@H](C)CO)C(=O)c2cc(NS(=O)(=O)c3ccc(Cl)cc3)ccc2O[C@@H]1CN(C)Cc1ccc(C(F)(F)F)cc1 | 111* | 5 | -6
C=C(C)C(=O)O[C@H]1C[C@@]2(C)OC(=CC2=O)/C(COC(C)=O)=C\[C@H]2OC(=O)C(=C)C12 (stereo not given in full) | 120* | 1 | -13
CC(=O)Nc1ccc(NC(=O)c2cccc(C(=O)OC(C)C)n2)cc1 | 107* | / | 0
N#Cc1ccc(N2CCCN(C(=S)NC3CCCC3)CC2)nc1 | 23 | -2 | 1
O=C1c2ccccc2C(=O)N1CC12CC3CC(CC(C3)C1)C2 | 98* | / | -4
C[C@@H]1CN([C@@H](C)CO)C(=O)Cc2cc(NC(=O)Nc3ccc(F)cc3)ccc2O[C@@H]1CN(C)Cc1ccc(Cl)c(Cl)c1 | 103* | 1 | -3
C[C@@H]1CCCCO[C@H](CN(C)CC2CCCCC2)[C@@H](C)CN([C@H](C)CO)C(=O)c2cc(NC(=O)Nc3cccc4ccccc34)ccc2O1 | 128* | 4 | -9
CCOC(=O)c1c(NC(=O)COc2ccc(Cl)cc2C)sc2c1CCC2 | 4 | 0 | 0
SMILES | NOMO-1 viab | STK33 inh | PD-1 reverse act
C[C@@H]1CN([C@H](C)CO)C(=O)c2cc(NS(=O)(=O)c3ccc(F)cc3)ccc2O[C@@H]1CN(C)Cc1ccc(C(=O)Nc2ccccc2N)cc1 | 108* | / | -1
COC(=O)c1sccc1NC(=O)COc1cccc(C)c1 | 7 | 1 | -2
CSc1scc2c1-c1nc(SCC(=O)c3ccc(Cl)cc3)ncc1CC2 | -4 | / | 1
C[C@@H]1CCCCO[C@H](CN(C)CC2CCCCC2)[C@@H](C)CN([C@H](C)CO)C(=O)c2cc(NC(=O)Nc3ccc(F)cc3)ccc2O1 | 66 | 3 | -3
O=C(CSc1nnc(-c2cccs2)n1-c1ccccc1)Nc1ccccc1Cl | -2 | 5 | 0
S=C(NCC1CC1)Nc1ccc2[nH]ccc2c1 | -6 | / | 0
C[C@@H]1CN([C@@H](C)CO)C(=O)c2cc(NC(=O)Nc3ccccc3)ccc2O[C@@H]1CN(C)Cc1ccc(-c2ccccc2)cc1 | 114* | 2 | -5
c1ccc(-c2nsc(N3CCOCC3)n2)cc1 | -1 | / | 1
COc1cc(-n2nnnc2SCC(=O)Nc2cccc(Cl)c2Cl)c(OC)cc1Cl | 46 | 4 | -1
C[C@@H]1CN([C@H](C)CO)C(=O)c2cccc(NC(=O)CCCCCC(=O)Nc3ccccc3N)c2O[C@H]1CN(C)CC1CC1 | 122* | / | 0
C[C@H](CO)N1C[C@H](C)[C@@H](CN(C)Cc2ccc(C(F)(F)F)cc2)Oc2ccc(NS(=O)(=O)c3ccccc3)cc2C1=O | 10 | / | -4
O=C(c1ccccc1)N1CN(C2CCCCC2)Cc2c1sc1c2CCCC1 | 116* | / | 0
COc1ccc(S(=O)(=O)Nc2cccc3c2O[C@H](CN(C)Cc2ccc(C(=O)Nc4ccccc4N)cc2)[C@@H](C)CN([C@H](C)CO)C3=O)cc1 | 55 | / | 0
Cc1cccc(-n2c(N)cc(=O)nc2SCC(=O)Nc2sc3c(c2C#N)CCCCCC3)c1 | 39 | -1 | -9
COc1ccc(CN(C)C[C@@H]2OCCCC[C@@H](C)Oc3ccc(NC(=O)Nc4ccc(C(F)(F)F)cc4)cc3C(=O)N([C@H](C)CO)C[C@@H]2C)cc1 | 113* | 3 | -5
C[C@@H]1CN([C@@H](C)CO)C(=O)c2cc(NS(=O)(=O)c3ccc(F)cc3)ccc2O[C@@H]1CN(C)Cc1ccc(Cl)c(Cl)c1 | 110* | 0 | -3
COCCCN1C(=O)c2oc3ccc(Br)cc3c(=O)c2C1c1cccc([N+](=O)[O-])c1 (stereo not given) | -11 | 1 | 1
CCn1c(SCC(=O)Nc2ccc(Br)c(Cl)c2)nnc1-c1ccccc1F | 41 | 1 | 1
COc1ccc(NC(=O)Nc2cccc3c2O[C@H](CN(C)Cc2ccccc2)[C@H](C)CN([C@@H](C)CO)C3=O)cc1 | 33 | / | 2
Cn1c(SCC(=O)Nc2ccccc2-c2ccccc2)nnc1-c1ccccn1 | 6 | 5 | 0
Cc1ccc(C)c(NC(=O)Cn2cnc3ccccc3c2=O)c1 | 23 | -1 | /
O=C(Cc1ccccc1)Nc1c(C(=O)N2CCCCC2)cnn1-c1ccccc1 | 4 | / | 2
C[C@@H]1CN([C@H](C)CO)C(=O)c2cccc(NC(=O)Nc3ccc(C(F)(F)F)cc3)c2O[C@H]1CN(C)Cc1ccncc1 | 42 | / | /
C[C@H](CO)N1C[C@H](C)[C@@H](CN(C)Cc2ccc(C(F)(F)F)cc2)Oc2ccc(NS(=O)(=O)c3ccc(Cl)cc3)cc2C1=O | 68 | -2 | -6
